This test is described as follows: beta-lactam sensitization of Mtb H37Rv, H37Rv (AID 434955).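 Also: growth measured after seven days incubation then overnight dye step; 0% = bacteria only wells and 100% = bacteria with antibiotic.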 As to conditions: M. tuberculosis H37Rv growth with meropenem, percent inhibition, at 25 µM.
[1] abbreviates: measured here: primary screen without meropenem.

The record followed here is PubChem BioAssay AID434955 (Southern Research Specialized Biocontainment Screening …, 2010).

As a reminder, the inhibition is the drop in the measured response relative to a control, in per cent.

Hit rate of the full screen: of about 330,000 compounds, about 880 (0.27%) were called active. Not shown: some 1% with an inconclusive outcome. No rule for the calls is given here. Only a sample is shown.

Regarding `COCCNC(=O)C(c1ccc(O)cc1)N(C(=O)CCC(=O)Nc1nccs1)c1ccc(C)cc1` (centres undefined), the inhibition is, setting by setting: (stronger effect = higher value) -3.29% (inactive); under setting [1], -1.6%.
Taken in the same sequence, the figures for `O=C(Cn1cnc2c(cnn2-c2ccc(F)cc2)c1=O)NCCc1ccccc1` were 8.42% (inactive) and 5.1%.
The like results for `CCOC(=O)C1CCN(C(=O)Cc2c(C(=O)O)[nH]c3ccccc23)CC1` were, in that order, 11.4% (inactive) and 8.1%.
The like results for `COCc1cc(C)nc2sc3c(=O)n(-c4cccc5ccccc45)nnc3c12` were, in that order, 41.4% (inactive) and -9.11%.
Regarding `CN(c1ccccc1)S(=O)(=O)c1cccc(C(=O)NNC(=O)c2ccncc2)c1`, the inhibition runs as follows: (stronger effect = higher value) -14.5% (inactive); under setting [1], 10.4%.
The like results for `COc1ccccc1C(=O)N/C(=C/c1ccco1)C(=O)Nc1ccc(C(=O)O)cc1` were, in that order, 5.03% (inactive) and 3.35%.
Regarding `CCOC(=O)C(=O)C1C(=O)Nc2ccccc21` (centres undefined), the inhibition was 5.13% (inactive) (stronger effect = higher value) and 3% under setting [1].
Taken in the same sequence, the figures for `COc1cc(NS(=O)(=O)c2ccc(NC(=O)c3ccc(S(=O)(=O)N4CCCCC4)cc3)cc2)ncn1` were -5.84% (inactive) and -4.25%.
As to `Cc1ccc(C(=O)N2CCC(n3nccc3NC(=O)Nc3cccc(F)c3)CC2)cn1`, the inhibition reads like this: (stronger effect = higher value) -9.41% (inactive); under setting [1], -4.97%.
Taken in the same sequence, the figures for `COc1ccccc1N(C(=O)Cn1nnc2ccccc21)C(C(=O)NCc1ccco1)c1ccc(C)o1` (centres undefined) were -4.29% (inactive) and -5.41%.
Take `CCN(Cc1nc2ccccc2c(=O)[nH]1)Cc1cc(=O)oc2cc(C)c(C)cc12`: the inhibition reads like this: (stronger effect = higher value) 1.77% (inactive); under setting [1], -4.21%.
The like results for `COc1cccc(N2CC(NC(=O)c3ccc4ccccc4c3)CC2=O)c1` (centres undefined) were, in that order, -3.62% (inactive) and 10.2%.
The like results for `O=C(CC1OC(=O)c2ccccc21)NC1CCCCC1` (centres undefined) were, in that order, 2.15% (inactive) and 2.66%.
Taken in the same sequence, the figures for `COc1ccccc1CCCNC(=O)C1CCC(=O)N(CCN2CCOCC2)C1` (centres undefined) were 1.01% (inactive) and -9.27%.
With `Cc1cc(C)c2nc3nc(C)cc(C)c3c(N)c2c1`, the inhibition was 6.08% (inactive) (stronger effect = higher value) and 4.53% under setting [1].
Taken in the same sequence, the figures for `CCC(C)N(C(=O)COC(=O)c1nc(Cl)ccc1Cl)C1CCS(=O)(=O)C1` (centres undefined) were -10.3% (inactive) and -10.3%.
The like results for `CCn1c(CNC(=O)c2ccco2)nnc1SCC(=O)Nc1cccc(F)c1` were, in that order, -8.4% (inactive) and -1.57%.
Taken in the same sequence, the figures for `O=c1cc(CN2CCN(c3cccc(Cl)c3)CC2)c2cc3c(cc2o1)CCCC3` were -11.5% (inactive) and 1.9%.
In the case of `COc1ccc(-c2ccc(OC(=O)NC3CCS(=O)(=O)C3)cc2)cc1` (centres undefined), the inhibition reads like this: (stronger effect = higher value) 87.1% (inactive); under setting [1], 66.5%.
As to `COCCOC(=O)C1=C(C)NC(=O)NC1c1cc2c(cc1Br)OCO2` (centres undefined), the inhibition runs as follows: (stronger effect = higher value) -3.19% (inactive); under setting [1], 0.53%.
The like results for `Cc1ccc(C(=O)N2CCN(S(=O)(=O)N3CCOCC3)CC2)cc1` were, in that order, -7.62% (inactive) and -3.45%.
Taken in the same sequence, the figures for `CC(C)Cc1ccc(S(=O)(=O)N2CCN(C(=O)c3ccco3)CC2)cc1` were 1.6% (inactive) and -4.13%.
